In PubChem BioAssay AID1159580 (chemical genetic matrix, 2015):
The campaign covered roughly 5,500 compounds. About 2,000 (36%) were called active. About 18% were inconclusive and are not listed. Rule as the data show it: active = normalized growth mostly below about 0.91 (no sharp cut-off); inconclusive = no clear call, values can overlap the other calls; inactive = mostly above about 0.92. Some of the results follow.

Test: chemical genetic growth profiling, strain panel (AID 1159580);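 also: tested at 20 µM; growth read once vehicle control cultures reached saturation at 30 °C; 1 = growth at the plate median or of vehicle wells; lower values mean less growth of the strain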
Details: growth OD

Measured: normalized growth

COC(=O)CCC(C)[C@H]1CCC2C3C(C[C@H](O)[C@@]21C)[C@@]1(C)CC[C@@H](O)C[C@H]1C[C@H]3O (stereo not given in full)
inactive: S. cerevisiae deletion strains, locus YJR075W, strain HOC1, stronger effect = lower value 0.986 | S. cerevisiae deletion strains, locus YKL009W, strain mrt4, stronger effect = lower value 1.02 | S. cerevisiae deletion strains, locus YKL068W, stronger effect = lower value 1 | S. cerevisiae deletion strains, locus YKL085W, strain MDH1 (second series), stronger effect = lower value 1.01 | S. cerevisiae deletion strains, locus YKL085W, strain MDH1, stronger effect = lower value 1.01 | S. cerevisiae deletion strains, locus YKL160W, strain elf1, stronger effect = lower value 1.03 | S. cerevisiae deletion strains, locus YKR001C, strain vps1, stronger effect = lower value 1 | S. cerevisiae deletion strains, locus YKR026C, strain gcn3, stronger effect = lower value 1.03 | S. cerevisiae deletion strains, locus YKR091W, strain srl3, stronger effect = lower value 1.01 | S. cerevisiae deletion strains, locus YLL001W, strain dnm1, stronger effect = lower value 1.03 | S. cerevisiae deletion strains, locus YLL026W, stronger effect = lower value 1.01 | S. cerevisiae deletion strains, locus YLL041C, strain sdh2, stronger effect = lower value 1.01 | S. cerevisiae deletion strains, locus YLR027C, strain aat2, stronger effect = lower value 1.01 | S. cerevisiae deletion strains, locus YLR039C, strain RIC1, stronger effect = lower value 1.13 | S. cerevisiae deletion strains, locus YLR058C, strain SHM2, stronger effect = lower value 1.01 | S. cerevisiae deletion strains, locus YLR102C, strain apc9, stronger effect = lower value 1.03 | S. cerevisiae deletion strains, locus YLR113W, strain HOG1, stronger effect = lower value 0.975 | S. cerevisiae deletion strains, locus YLR221C, strain rsa3, stronger effect = lower value 1.02 | S. cerevisiae deletion strains, locus YLR258W, strain gsy2, stronger effect = lower value 1.03 | S. cerevisiae deletion strains, locus YLR262C, strain YPT6 (second series), stronger effect = lower value 1.02 | S. cerevisiae deletion strains, locus YLR262C, strain YPT6, stronger effect = lower value 1.09 | S. cerevisiae deletion strains, locus YLR268W, strain sec22, stronger effect = lower value 1.01 | S. cerevisiae deletion strains, locus YLR320W, strain mms22, stronger effect = lower value 1.04 | S. cerevisiae deletion strains, locus YLR330W, strain CHS5, stronger effect = lower value 1.01 | S. cerevisiae deletion strains, locus YLR342W, strain FKS1 (second series), stronger effect = lower value 1.02 | S. cerevisiae deletion strains, locus YLR342W, strain FKS1, stronger effect = lower value 1.01 | S. cerevisiae deletion strains, locus YLR357W, strain rsc2, stronger effect = lower value 1.03 | S. cerevisiae deletion strains, locus YLR370C, strain arc18, stronger effect = lower value 1.01 | S. cerevisiae deletion strains, locus YLR371W, strain rom2, stronger effect = lower value 1.02 | S. cerevisiae deletion strains, locus YLR384C, strain iki3, stronger effect = lower value 1 | S. cerevisiae deletion strains, locus YLR418C, strain cdc73, stronger effect = lower value 0.932 | S. cerevisiae deletion strains, locus YML016C, strain PPZ1, stronger effect = lower value 1.04 | S. cerevisiae deletion strains, locus YML032C, strain rad52, stronger effect = lower value 1.01 | S. cerevisiae deletion strains, locus YML120C, strain ndi1, stronger effect = lower value 1.02 | S. cerevisiae deletion strains, locus YML124C, strain tub3, stronger effect = lower value 1.02 | S. cerevisiae deletion strains, locus YMR058W, strain fet3, stronger effect = lower value 1.02 | S. cerevisiae deletion strains, locus YMR078C, strain ctf18, stronger effect = lower value 1.04 | S. cerevisiae deletion strains, locus YMR125W, strain sto1, stronger effect = lower value 1.03 | S. cerevisiae deletion strains, locus YMR129W, stronger effect = lower value 1.01 | S. cerevisiae deletion strains, locus YMR205C, strain PFK2, stronger effect = lower value 1.02 | S. cerevisiae deletion strains, locus YMR223W, strain ubp8, stronger effect = lower value 0.996 | S. cerevisiae deletion strains, locus YMR231W, strain pep5, stronger effect = lower value 1.01 | S. cerevisiae deletion strains, locus YMR263W, strain SAP30, stronger effect = lower value 1.01 | S. cerevisiae deletion strains, locus YMR307W, strain GAS1, stronger effect = lower value 0.86 | S. cerevisiae deletion strains, locus YNL067W, strain RPL9B, stronger effect = lower value 1 | S. cerevisiae deletion strains, locus YNL071W, strain lat1, stronger effect = lower value 1.01 | S. cerevisiae deletion strains, locus YNL128W, strain TEP1, stronger effect = lower value 1.02 | S. cerevisiae deletion strains, locus YNL153C, strain GIM3, stronger effect = lower value 0.988 | S. cerevisiae deletion strains, locus YNL183C, strain NPR1, stronger effect = lower value 0.955 | S. cerevisiae deletion strains, locus YNL209W, strain ssb2, stronger effect = lower value 1.02 | S. cerevisiae deletion strains, locus YNL233W, strain BNI4, stronger effect = lower value 0.957 | S. cerevisiae deletion strains, locus YNL248C, strain rpa49, stronger effect = lower value 1.04 | S. cerevisiae deletion strains, locus YNL250W, strain rad50, stronger effect = lower value 1.01 | S. cerevisiae deletion strains, locus YNL271C, strain bni1, stronger effect = lower value 1.02 | S. cerevisiae deletion strains, locus YNL298W, strain CLA4, stronger effect = lower value 0.993 | S. cerevisiae deletion strains, locus YNL307C, strain MCK1, stronger effect = lower value 1.03 | S. cerevisiae deletion strains, locus YNL322C, strain KRE1 (second series), stronger effect = lower value 1.03 | S. cerevisiae deletion strains, locus YNL322C, strain KRE1, stronger effect = lower value 1.02 | S. cerevisiae deletion strains, locus YNR049C, strain mso1, stronger effect = lower value 1.01 | S. cerevisiae deletion strains, locus YNR052C, strain pop2, stronger effect = lower value 1.01 | S. cerevisiae deletion strains, locus YOL006C, strain TOP1, stronger effect = lower value 0.974 | S. cerevisiae deletion strains, locus YOL012C, strain htz1 0.777 | S. cerevisiae deletion strains, locus YOL147C, strain pex11, stronger effect = lower value 1.03 | S. cerevisiae deletion strains, locus YOR001W, strain rrp6, stronger effect = lower value 0.985 | S. cerevisiae deletion strains, locus YOR061W, strain CKA2, stronger effect = lower value 1.04 | S. cerevisiae deletion strains, locus YOR069W, strain VPS5, stronger effect = lower value 1.06 | S. cerevisiae deletion strains, locus YOR070C, strain gyp1, stronger effect = lower value 0.995 | S. cerevisiae deletion strains, locus YOR080W, strain dia2, stronger effect = lower value 1.01 | S. cerevisiae deletion strains, locus YOR083W, strain WHI5, stronger effect = lower value 1.03 | S. cerevisiae deletion strains, locus YOR106W, strain vam3, stronger effect = lower value 1.01 | S. cerevisiae deletion strains, locus YOR136W, strain idh2, stronger effect = lower value 1.02 | S. cerevisiae deletion strains, locus YOR144C, strain elg1, stronger effect = lower value 1.02 | S. cerevisiae deletion strains, locus YOR184W, strain ser1, stronger effect = lower value 0.986 | S. cerevisiae deletion strains, locus YOR231W, strain MKK1, stronger effect = lower value 0.991 | S. cerevisiae deletion strains, locus YOR265W, strain rbl2, stronger effect = lower value 1.01 | S. cerevisiae deletion strains, locus YOR270C, strain vph1, stronger effect = lower value 0.913 | S. cerevisiae deletion strains, locus YOR290C, strain snf2, stronger effect = lower value 0.977 | S. cerevisiae deletion strains, locus YOR316C, strain cot1, stronger effect = lower value 1.03 | S. cerevisiae deletion strains, locus YPL051W, strain arl3, stronger effect = lower value 1.01 | S. cerevisiae deletion strains, locus YPL078C, strain atp4, stronger effect = lower value 1.03 | S. cerevisiae deletion strains, locus YPL106C, strain sse1, stronger effect = lower value 1.05 | S. cerevisiae deletion strains, locus YPL240C, strain hsp82, stronger effect = lower value 1 | S. cerevisiae deletion strains, locus YPL241C, strain CIN2, stronger effect = lower value 1.02 | S. cerevisiae deletion strains, locus YPL256C, strain CLN2, stronger effect = lower value 0.981 | S. cerevisiae deletion strains, locus YPR119W, strain clb2, stronger effect = lower value 1.03 | S. cerevisiae deletion strains, locus YPR141C, strain kar3, stronger effect = lower value 1.03 | S. cerevisiae deletion strains, locus YPR163C, strain tif3, stronger effect = lower value 1.03 | S. cerevisiae deletion strains, locus YPR167C, strain met16, stronger effect = lower value 1.03 | S. cerevisiae deletion strains, strain wtn01, stronger effect = lower value 1.01 | S. cerevisiae strains, strain wild type, stronger effect = lower value 1.02
